# Results as given in PubChem BioAssay.
# Results filed as inconclusive are left out. The source made the active and inactive calls.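 Rule for the calls, unless noted: active = normalized viability below 100% at a tested concentration; inactive = the rest.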
# Tests used:
# [1] = growth inhibition of DIPG glioma cells, dose response, cell-based, SU-DIPG-XVII, MIPE5.0, CellTiter-Glo, qHTS (AID 1347060; cut-off not given, nearly all actives have AC50 up to about 26 µM;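 note: cells exposed to compound for 48 hours before viability readout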); settings: SU-DIPG-XVII viability, CellTiter-Glo ATP luminescence
# [2] = growth inhibition of DIPG glioma cells, dose response, cell-based, JHH-DIPG-1, MIPE4.0, CellTiter-Glo, qHTS (AID 1347062; cut-off not given, nearly all actives have AC50 up to about 27 µM;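 note: cells exposed to compound for two days before readout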); settings: JHH-DIPG-1 viability, CellTiter-Glo ATP luminescence
# [3] = growth inhibition of DIPG glioma cells, dose response, cell-based, SU-DIPG-XIII, MIPE5.0, CellTiter-Glo, qHTS (AID 1347064; cut-off not given, nearly all actives have AC50 up to about 23 µM;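 note: cells exposed to compound for 48 hours before the viability read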); settings: SU-DIPG-XIII viability, CellTiter-Glo ATP luminescence
# [4] = viability loss in pontine glioma line – cell-based, SU-DIPG-XXV, MIPE5.0, CellTiter-Glo, qHTS, dose response (AID 1347065; cut-off not given, nearly all actives have AC50 up to about 26 µM;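 note: cells exposed to compound for 48 hours before ATP readout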); settings: CellTiter-Glo ATP luminescence
# [5] = SU-DIPG-VI glioma cell viability, MIPE4.0 library, CellTiter-Glo luminescence, qHTS (AID 1347066; cut-off not given, nearly all actives have AC50 up to about 30 µM;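 note: cells exposed to compound for 48 hours before readout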); settings: CellTiter-Glo ATP luminescence
# [6] = SU-DIPG-XXV glioma cell viability, MIPE5.0 library, qHTS (AID 1347068; cut-off not given, nearly all actives have IC50 up to about 30 µM)
# [7] = modifiers of HSF1 nuclear foci, imaging, Selleck Cancer Library (AID 1347162; in the data active = plate-normalised HSF1 focus index below about 0.46); settings: human cells, at 10 µM; SSMD: measured here: HSF1 foci SSMD mean; cell count: measured here: cell number; plate-normalised HSF1 focus index: stronger effect = lower value
# [8] = ovarian cancer cell viability with rucaparib, profiling panel, oncology-focused library, rucaparib conditional (AID 1508598); settings: patient-derived ovarian cancer cells, CellTiter-Glo viability, 144 h, stronger effect = lower value
smiles,measurement,setting,value
COc1ccc(C2=N[C@H](c3ccc(Cl)cc3)[C@H](c3ccc(Cl)cc3)N2C(=O)N2CCNC(=O)C2)c(OC(C)C)c1,AC50,[1],14.8 µM (active)
same,AC50,[2],23.5 µM (active)
same,AC50,[3],16.6 µM (active)
same,AC50,[4],10.5 µM (active)
same,outcome,[5],inactive
same,outcome,[6],inactive
CC[C@@H]1C(=O)N(C)c2cnc(Nc3ccc(C(=O)NC4CCN(C)CC4)cc3OC)nc2N1C1CCCC1,AC50,[1],0.0661 µM (active)
same,AC50,[2],8.33 µM (active)
same,AC50,[3],1.48 µM (active)
same,AC50,[4],0.0372 µM (active)
same,AC50,[5],20.9 µM (active)
same,SSMD,[7],4.3
same,cell count,[7],7240
same,plate-normalised HSF1 focus index,[7],1.16 (inactive)
same,viability,"[8]; at 0.000305 µM, OCI-C5x cells, with rucaparib 10 µM, 100% = cells with rucaparib alone",116% (inactive)
same,viability,"[8]; at 0.000305 µM, OCI-C5x cells, without rucaparib",133% (inactive)
same,viability,"[8]; at 0.000305 µM, OCI-P5x cells, with rucaparib 20 µM, 100% = cells with rucaparib alone",89.2% (active)
same,viability,"[8]; at 0.000305 µM, OCI-P5x cells, without rucaparib",77.1% (active)
same,viability,"[8]; at 0.00122 µM, OCI-C5x cells, with rucaparib 10 µM, 100% = cells with rucaparib alone",126% (inactive)
same,viability,"[8]; at 0.00122 µM, OCI-C5x cells, without rucaparib",124% (inactive)
same,viability,"[8]; at 0.00122 µM, OCI-P5x cells, with rucaparib 20 µM, 100% = cells with rucaparib alone",89.5% (active)
same,viability,"[8]; at 0.00122 µM, OCI-P5x cells, without rucaparib",50.9% (active)
same,viability,"[8]; at 0.00488 µM, OCI-C5x cells, with rucaparib 10 µM, 100% = cells with rucaparib alone",51.4% (active)
same,viability,"[8]; at 0.00488 µM, OCI-C5x cells, without rucaparib",47.2% (active)
same,viability,"[8]; at 0.00488 µM, OCI-P5x cells, with rucaparib 20 µM, 100% = cells with rucaparib alone",74.9% (active)
same,viability,"[8]; at 0.00488 µM, OCI-P5x cells, without rucaparib",17% (active)
same,viability,"[8]; at 0.0195 µM, OCI-C5x cells, with rucaparib 10 µM, 100% = cells with rucaparib alone",40.7% (active)
same,viability,"[8]; at 0.0195 µM, OCI-C5x cells, without rucaparib",37.1% (active)
same,viability,"[8]; at 0.0195 µM, OCI-P5x cells, with rucaparib 20 µM, 100% = cells with rucaparib alone",71.7% (active)
same,viability,"[8]; at 0.0195 µM, OCI-P5x cells, without rucaparib",18.2% (active)
same,viability,"[8]; at 0.0781 µM, OCI-C5x cells, with rucaparib 10 µM, 100% = cells with rucaparib alone",38.3% (active)
same,viability,"[8]; at 0.0781 µM, OCI-C5x cells, without rucaparib",30.4% (active)
same,viability,"[8]; at 0.0781 µM, OCI-P5x cells, with rucaparib 20 µM, 100% = cells with rucaparib alone",66.7% (active)
same,viability,"[8]; at 0.0781 µM, OCI-P5x cells, without rucaparib",16.5% (active)
same,viability,"[8]; at 0.313 µM, OCI-C5x cells, with rucaparib 10 µM, 100% = cells with rucaparib alone",32.5% (active)
same,viability,"[8]; at 0.313 µM, OCI-C5x cells, without rucaparib",30.3% (active)
same,viability,"[8]; at 0.313 µM, OCI-P5x cells, with rucaparib 20 µM, 100% = cells with rucaparib alone",48.5% (active)
same,viability,"[8]; at 0.313 µM, OCI-P5x cells, without rucaparib",15.8% (active)
same,viability,"[8]; at 1.25 µM, OCI-C5x cells, with rucaparib 10 µM, 100% = cells with rucaparib alone",15.9% (active)
same,viability,"[8]; at 1.25 µM, OCI-C5x cells, without rucaparib",18.2% (active)
same,viability,"[8]; at 1.25 µM, OCI-P5x cells, with rucaparib 20 µM, 100% = cells with rucaparib alone",43% (active)
same,viability,"[8]; at 1.25 µM, OCI-P5x cells, without rucaparib",15.1% (active)
same,viability,"[8]; at 5 µM, OCI-C5x cells, with rucaparib 10 µM, 100% = cells with rucaparib alone",18% (active)
same,viability,"[8]; at 5 µM, OCI-C5x cells, without rucaparib",21.9% (active)
same,viability,"[8]; at 5 µM, OCI-P5x cells, with rucaparib 20 µM, 100% = cells with rucaparib alone",34.3% (active)
same,viability,"[8]; at 5 µM, OCI-P5x cells, without rucaparib",15.2% (active)
